Source: PubChem BioAssay AID2279 (Southern Research Specialized Biocontainment Screening …, 2010)
Entries with a potency or affinity are not part of this list.

Assay: CCR5-tropic HIV-1 fusion blockers – cell-based, CCR5-tropic Env, dose response (AID 2279)
Conditions: CCR5-tropic HIV-1 Env, reporter read-out; series mostly up to 50 µM; inhibition: at the top concentration; call rule not given here

inhibition, inactive:
COc1ccc2c(c1)cc(C(=O)N/N=C/c1c(O)c(C(=O)O)cc3ccccc13)n2C 4.15%
CC(C)COc1ccc(-c2nn(-c3ccccc3)cc2/C=C2/SC(=S)N(CC(=O)O)C2=O)cc1 -10.6% [at 25 µM]
Cc1c(CCC(=O)O)c(=O)oc2c(C)c3occ(-c4ccc(Cl)cc4)c3cc12 11.6%
COc1cc(/C=C2\C(=N)N3N=C(S(C)(=O)=O)SC3=NC2=O)cc(OC)c1OCCOc1ccc(C)cc1 4.2%
Cc1ccc(S(=O)(=O)/N=C2/NC(=O)/C(=C/c3cc([N+](=O)[O-])ccc3O)S2)cc1 -12.6%
CCOc1ccc2nc(NC(=O)CSc3nc(-c4ccccc4)c(C#N)c(=O)[nH]3)sc2c1 9.5%
O=C(CSc1nc2ccccc2c(=O)n1Cc1ccccc1)Nc1ccc(Br)cc1C(=O)O 7.04%
N#Cc1c(-c2ccccc2)nc(SCc2cccc(C(F)(F)F)c2)[nH]c1=O -4.86%
CCN1C(=O)/C(=C\c2ccc(-c3ccc([N+](=O)[O-])cc3OC)o2)SC1=Nc1cccc(C(=O)O)c1 11.7%
COc1cc(Cl)cc(C(c2c(C(=O)O)[nH]c3ccccc23)c2c(C(=O)O)[nH]c3ccccc23)c1O 0.79%
O=C(O)CCN1C(=O)/C(=C\c2cccc(Oc3ccccc3)c2)SC1=S -2.4%
Cc1cccc(S(=O)(=O)Nc2nc3ccccc3nc2Nc2cccc(C(=O)O)c2)c1 20.8%
COc1cc(OC)c2c(O)c3c(c(-c4c5c(c(O)c6c(OC)cc(OC)cc46)CO[C@@H](C)[C@H]5O)c2c1)[C@H](O)[C@H](C)OC3 6.59%
O=C(O)c1[nH]c2ccccc2c1C(c1cccc(O)c1)c1c(C(=O)O)[nH]c2ccccc12 -15.4%
